Drawing on PubChem BioAssay (NCI), this text covers growth inhibition for 17 compounds.

Compounds without any hit were thinned out: in the full panel of roughly 79,000, 15% have a hit. Values without a mark were called inactive. The source made the active and inactive calls. Rule as the data show it: active = growth inhibition above about 70%; inactive = the rest.

A short description of the test: NCI Yeast Anticancer Drug Screen. Data for the rad18 strain (AID 177). To be noted: S. cerevisiae rad18 mutant growth inhibition; at 33.0 µM; stronger effect = higher value. Summed up:
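Screen uses a yeast strain with a defined lesion in DNA damage repair; compound effect is read as loss of growth compared to untreated vehicle cultures.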
Regarding `C/C(=N\NC(=S)SCc1ccccc1)c1ccccn1`, the growth inhibition was 96% (active).

For the compound `CC[C@@]1(O)C(=O)OCc2c1cc1n(c2=O)Cc2cc3c(N)cccc3nc2-1`, the growth inhibition is -15%.

On to `CN(C)c1ccc(Sc2ccc3nc(N)nc(N)c3c2)cc1`, for which the growth inhibition is -17%. Take `CC(=O)OCCOCNC(=S)N/N=C(\C)c1cnccn1`: the growth inhibition is 32%. With `COc1ccc(C2c3cc4c(cc3OC(C)(O)C2C)OCO4)c(OC)c1` (configuration not stated), the growth inhibition was 15%.

For the compound `COc1cc(C2SCC(=O)N2c2ccc(-c3ccc(-n4c(-c5ccccc5)nc5ccccc5c4=O)cc3)cc2)cc(OC)c1OC` (configuration not stated), the growth inhibition is 3%. As to `COc1ccc(Br)c(C(=O)Sc2nnnn2-c2cccc(Cl)c2)c1`, the growth inhibition is 52%. Then `O=C(NNc1ccnc2cc(Cl)ccc12)/C(=C\c1ccccc1Cl)NC(=O)c1ccccc1`, with 64%; and `CSC(=S)Nc1cccc(C)n1`, with 9%.

As for `O=C(/C=C\c1ccc(Cl)cc1Cl)c1cccs1`, the growth inhibition was 73% (active).

As to `COc1ccc(-c2cn(-c3ccc(I)cc3)c3ncnc(N)c23)cc1`, the growth inhibition is -4%. The same measure for `CN(C)c1ccc(C(C#N)=C(C#N)C#N)cc1`: 6%. Turning to `COc1cc(/C=C2\CCc3ccccc3C2=O)cc(OC)c1OC`, the growth inhibition was 35%. The same measure for `CC(C)/C(Cl)=N\OC(=O)Nc1cccc(Cl)c1`: -24%; for `CC1(C)[C@@H]2CC[C@]1(C)[C@H](OC(=O)CSC#N)C2`: 92% (active); for `NNC(=O)CCc1ccc2ccc3ccccc3c2c1`: 38%. Take `COc1ccc(/C(C)=N/OC(=O)c2c(-c3ccccc3Cl)noc2C)cc1CN1CCOCC1`: the growth inhibition is 21%.
